# In PubChem BioAssay AID1851 (National Center for Advancing Translational Sciences (NCATS), 2009):
# Hit rate of the full screen: of about 16,000 compounds, about 5,100 (32%) were called active. Inconclusive results (about 25%) are left out. The list shows a part of the results. Values without a mark were called inactive. The call rests on the fitted dose curve; in most records, active means well fitted curve in the direction sought with a large enough effect; inconclusive means small, poorly fitted or top-dose-only effect, or effect the other way; inactive means no such curve, though single readings can be large or run the other way.
# Molecular target: Cytochrome P450 3A4 (Homo sapiens) (UniProt P08684)
# Assay: Cytochrome panel assay with activity outcomes
# Conditions: recombinant CYP, pro-luciferin dealkylation, luminescence, p450-cyp3a4; series mostly up to 57.1 µM
# On the % scale 0 is the no-effect control and ±100 the full control effect.
# Sequence of Cytochrome P450 3A4 (Homo sapiens) (P08684 whole entry, looked up): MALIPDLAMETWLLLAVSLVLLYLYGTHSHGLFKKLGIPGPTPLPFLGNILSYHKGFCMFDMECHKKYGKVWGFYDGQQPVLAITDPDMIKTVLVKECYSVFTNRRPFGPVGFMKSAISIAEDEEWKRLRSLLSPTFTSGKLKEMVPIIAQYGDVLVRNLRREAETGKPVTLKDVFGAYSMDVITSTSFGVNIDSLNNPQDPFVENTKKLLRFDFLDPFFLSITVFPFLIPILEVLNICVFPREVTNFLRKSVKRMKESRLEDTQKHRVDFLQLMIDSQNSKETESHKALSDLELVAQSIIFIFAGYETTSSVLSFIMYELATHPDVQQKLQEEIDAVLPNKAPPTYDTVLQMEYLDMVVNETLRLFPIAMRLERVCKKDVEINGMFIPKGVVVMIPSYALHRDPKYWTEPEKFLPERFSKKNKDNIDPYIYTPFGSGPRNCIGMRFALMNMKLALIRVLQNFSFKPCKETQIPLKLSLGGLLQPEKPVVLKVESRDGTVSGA
Compound,AC50,"activity, negative = inhibition"
Cc1nc(NC(=O)c2ccccc2)sc1-c1csc(Nc2ccc(Cl)cc2Cl)n1,11.2 µM (active),–
CCN1CCC[C@H]1CNC(=O)c1cc(S(N)(=O)=O)ccc1OC,inactive,–
COc1cccc(Cn2nnc3c(=O)[nH]c(C4CCCN(C(=O)c5ccccc5Cl)C4)nc32)c1 (stereo unspecified),2 µM (active),–
CCOC(=O)CC(NC(=O)c1ccco1)c1ccc(OC)cc1 (stereo unspecified),inactive,–
O=C(CCc1ccccc1)NNC(=S)NC(=O)c1ccccc1,–,7% [at 2.29 µM]
Cc1ccccc1OCC(=O)OC1CCN(C)CC1,inactive,–
NCCSSCCN,inactive,–
COC(=O)N1CC(=O)N(OC)C1c1ccc(Cl)cc1Cl (stereo unspecified),inactive,–
NS(=O)(=O)c1ccc(N=Nc2nc3[nH]cnc(=S)c3[nH]2)cc1,–,-11.9% [at 11.4 µM]
NC(=NCCCCCCN=C(N)/N=C(\N)Nc1ccc(Cl)cc1)/N=C(\N)Nc1ccc(Cl)cc1,–,-12.9% [at 25.6 µM]
CC[C@]1(O)C[C@@H]2CN(CCc3c([nH]c4ccccc34)[C@](C(=O)OC)(c3cc4c(cc3OC)N(C)[C@H]3[C@](O)(C(=O)OC)[C@@H](C(=O)OC)[C@@]5(CC)C=CCN6CC[C@@]43[C@@H]65)C2)C1,15.8 µM (active),–
CN(C)C(=O)c1ccc(-c2cc(NCc3ccccc3)ncn2)cc1,inactive,–
COc1ccc(NC(=O)CSc2nnc(Cc3cccn3C)n2CCc2ccccc2)c(OC)c1,2.24 µM (active),–
CCCn1nnnc1NC(=O)c1ccc(C)cc1Cl,inactive,–
Cc1nn(-c2ccc(Cl)cc2)c2sc(C(=O)c3c(N)n(C)c(=O)n(C)c3=O)cc12,–,7.37% [at 2.29 µM]
OC[C@@H]1O[C@@H](n2cnc3c(NC4CCCC4)ncnc32)[C@@H](O)[C@H]1O,inactive,–
COc1ccccc1OCCN1C(=O)S/C(=C\c2ccco2)C1=O,14.1 µM (active),–
Cc1ccccc1C(=O)Nc1cccc(NC(=S)NC(=O)c2cccs2)c1,3.55 µM (active),–
CO[C@H]1COC(=O)C/C=C\[C@@H](C)[C@H](OC)COC(=O)[C@H]2CCCN2C(=O)C/C=C\[C@@H]1C,–,-29.5% [at 11.4 µM]
Cc1nc2cnc(Nc3ccccc3)nc2n(Cc2cccs2)c1=O,7.94 µM (active),–
Cc1noc(C)c1-c1cc(Nc2ccccc2)ncn1,inactive,–

Compound,AC50,"activity, negative = inhibition"
CCOC(=O)C(=CNCC(=O)O)C(=O)OCC,inactive,–
CN(C)c1ncc2nc(-c3cccs3)c(=O)n(C[C@H]3CCCO3)c2n1,25.1 µM (active),–
O=C(NNC(=O)c1cc(-c2ccc(Cl)c(Cl)c2)nc2ccccc12)Nc1ccccc1,–,-6.22% [at 2.29 µM]
CCOC(=O)c1cnc2c(cnn2C)c1NCCCN(C)C,inactive,–
CCN(CC)CC#CCC(C)(c1ccccc1)c1ccccc1,–,-27.1% [at 2.29 µM]
CC(C)OC(=O)CC12CN(C)CC(CC(=O)OC(C)C)(CN(C)C1)C2=O,–,15.3% [at 2.29 µM]
Cn1c(=O)c2cc(S(=O)(=O)NCCC(=O)NCc3ccccc3Cl)ccc2n(C)c1=O,14.1 µM (active),–
CCCc1nnc(SCC(=O)N2CCCC(C)C2)n1CC1CCCO1 (stereo unspecified),8.91 µM (active),–
Cc1ccccc1C(=O)Nc1ccc(C(=O)NNC(=O)CCCOc2ccc(Cl)cc2Cl)cc1,–,-18.9% [at 2.29 µM]
O=C(Oc1ccccc1)N1CCC2(CCCN(c3ncccn3)C2)CC1,inactive,–
CCSc1nnc(NC(=O)Cc2ccc(OC)c(OC)c2)s1,–,-2.65% [at 2.29 µM]
O=c1ncn(-c2ccccc2F)c2ncccc12,–,14.6% [at 2.29 µM]
Cc1ccc(S(=O)(=O)N[C@@H]2COC(=O)C/C=C\[C@H](C)COC(=O)N[C@@H](C)C(=O)C/C=C\[C@H]2C)cc1,3.16 µM (active),–
CCCNC(=O)CSc1nc(-c2cccs2)cc(C(F)(F)F)n1,7.08 µM (active),–
CN(C)S(=O)(=O)c1ccc2c(c1)/C(=C/c1cc3c([nH]1)CCCC3)C(=O)N2,5.01 µM (active),–
C=CC(=O)NC(C)(C)Cc1ccccc1,15.8 µM (active),–
CCCCNC(=O)C1CC(=O)N(c2ccc(OC)cc2)C1c1ccc(OC)cc1 (stereo unspecified),–,3.58% [at 2.29 µM]
Cc1cc(Cl)ccc1OCC(=O)Nc1nc(N)nc(N)n1,–,-4.83% [at 11.4 µM]
CCCCCC(=O)O[C@H](CC(=O)O)C[N+](C)(C)C,inactive,–
N[C@@H](C(=O)O)c1ccc(P(=O)(O)O)cc1,inactive,–
O=C(Cn1c(SCC(=O)N2CCc3ccccc3C2)nc2ccccc21)NC1CCCC1,3.55 µM (active),–

Compound,AC50,"activity, negative = inhibition"
Oc1ccc(C2Nc3cccc4cccc(c34)N2)c(O)c1,15.8 µM (active),–
O=C(O)c1ccc(SSc2ccc(C(=O)O)cn2)nc1,–,-8.92% [at 11.4 µM]
O=C(c1ccncc1)N1CCC2(CC1)CN(Cc1cc(C(F)(F)F)cc(C(F)(F)F)c1)C2,5.01 µM (active),–
Cc1cc(C)c(S(=O)(=O)Nc2cccc(C(F)(F)F)c2)c(C)c1,12.6 µM (active),–
O[C@H](CNc1ccccn1)c1ccccc1,–,-27.1% [at 11.4 µM]
COc1ccccc1-c1cncnc1NCCNC(C)=O,2 µM (active),–
Cc1ccc(Cl)cc1-n1c(=O)cc(N2CC(C)OC(C)C2)[nH]c1=O (stereo unspecified),inactive,–
CC(C)Cn1c(N)c(C(=O)CSc2ccc3c(c2)OCCO3)c(=O)n(C)c1=O,3.98 µM (active),–
CCOC(=O)N/N=C(/C)c1ccc([N+](=O)[O-])o1,–,-3.74% [at 2.29 µM]
CN(C)CCN(Cc1cccs1)c1ccccn1,inactive,–
Cc1cccc(N2CCN(c3ccc(NC(=O)/C=C(/C(=O)O)c4ccccc4)cc3)CC2)c1,–,0.321% [at 2.29 µM]
CCCN(C(=S)Nc1ccccc1)C1CCS(=O)(=O)C1 (stereo unspecified),inactive,–
CCOC(=O)N1CCC(NC(=O)C2CCN(S(=O)(=O)N3CCCC3)CC2)CC1,inactive,–
CC(C)NC(=O)/C(=N\O)c1ccccc1,inactive,–
CCOC(=O)c1ccc(NC(=O)CC2NCCNC2=O)cc1 (stereo unspecified),inactive,–
COc1cccc(Nc2ncc3ncc(=O)n(CCC#N)c3n2)c1,15.8 µM (active),–
COC(=O)c1ccc(NC(C)=O)o1,inactive,–
CCN=C(Nc1cccc(F)c1)SC1CC(=O)N(c2ccc(OC)cc2)C1=O (stereo unspecified),6.31 µM (active),–
COc1ccc(/C=C/C(=O)Oc2cccc(/C=N/NC(=O)COc3c(C)cccc3C)c2)cc1,inactive,–
